Hits are enriched below; roughly 2.9% of the tested compounds scored in any of these assays.
Nrf2 inh = inhibitors of Nrf2 signaling | A549 ARE-Fluc reporter, luciferase luminescence, 18-24 h | Potency, µM (highest dose often 46 µM), for the others: top-dose activity change, negative = inhibition, most hits filed as inhibitors | hit rate 2.1% among 360,000; note: % is set by controls: 0 for no effect and ±100 for the full control effect; nearly all actives have a fitted effect of over 60% in size
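Concentration-response testing used A549 ARE_Fluc cells at 5000 cells/well. Following an 18-24 h compound incubation, viability was read by fluorescence (Ex 405/Em 525) and luciferase output by luminescence.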
A549 tox = counter-screen for Nrf2 inhibitors: cytotoxicity in A549 cells; A549 ARE-Fluc cells, CellTiter-Fluor viability, 18-24 h; Potency, µM (highest dose often 46 µM), without a hit: at the highest dose activity change, negative = cytotoxicity, actives largely listed as inhibitors; hit rate 0.16% among 390,000; AID 504648; note: % is set by controls: 0 for no effect and ±100 for the full control effect
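Cytotoxicity counterscreen: CellTiter-Fluor fluorescence was measured in A549 ARE_Fluc cells after 18-24 h of compound exposure in a concentration series. The subsequent BugLite luminescent read reports ARE-luciferase activity.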
S2 tox = viability counter-screen for ATXN expression inhibitors; S2 cells (HEK-293 line with an ATXN2-luciferase reporter) viability, CellTiter-Fluor protease fluorescence, 24 h; Potency, µM (top dose mostly 56.7 µM), most hits filed as cytotoxic; hit rate 0.49% among 400,000; note: nearly all actives have a fitted effect of over 40% in size
ATXN2 expr inh = ATXN2 expression inhibition; HEK-293 ATXN2-luciferase reporter, luminescence, 24 h; Potency, µM (highest dose often 57 µM), for the others: top-dose activity change, negative = inhibition, most hits filed as inhibitors; hit rate 0.72% among 360,000; AID 1745845; note: % is set by controls: 0 for no effect and ±100 for the full control effect; nearly all actives have a fitted effect of over 55% in size
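ATXN2-luciferase reporter cells (luciferase flanked by upstream and downstream ATXN2 gene portions) were treated 24 h at 37 °C with compounds at up to 57 uM. SteadyGlo luminescence gave expression; GF-AFC fluorescence gave viability.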
Nrf2 activator = Nrf2 pathway activation. AREc32 ARE-luciferase reporter (MCF7-derived line), luminescence, 24 h. Potency, µM (highest dose often 46.1 µM), for the others: at the top dose activation, usual class: activators. hit rate 0.31% among 410,000; note: % of control where 0% means no effect; nearly all actives have a fitted effect of over 65% in size
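Luciferase luminescence (Steady-Glo, 30 min at room temperature) served as the read-out of ARE activation in AREc32 cells treated with compounds for 24 hr at 37 deg C.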
Numbers without * were called inactive; ! = repeats disagree. Calls come from the whole dose curve; as a rule, active = well fitted curve in the direction sought with a large enough effect; inconclusive = small, poorly fitted or top-dose-only effect, or another doubt; inactive = no such curve, though single readings can be large; an effect the other way counts as inactive or inconclusive. Potency is the fitted concentration of half-maximal effect.

`CC(=O)N1CCN(S(=O)(=O)c2cccc(C(=O)OCc3ccc(C(C)(C)C)cc3)c2)CC1` gave Nrf2 inh 23µM*, A549 tox -13%, S2 tox inactive, ATXN2 expr inh -21% and Nrf2 activator 0%.
Cc1cc(Br)cn2c(Cc3ccsc3)c(-c3ccco3)nc12 was read as S2 tox inconclusive, ATXN2 expr inh inconclusive and Nrf2 activator 7.1µM*.
`Cc1ccccc1OCC(=O)NCC(=O)OCC(=O)c1ccc2c(c1)CCCC2` gave Nrf2 inh -1% and A549 tox 2%.
Screening CCOC(=O)c1c(C)[nH]c(C)c1C(=O)CSc1nc2ccccc2c(=O)n1-c1ccc(F)cc1 returned Nrf2 inh 23µM*, A549 tox inconclusive, S2 tox inactive, ATXN2 expr inh inconclusive and Nrf2 activator 6%.
`COc1ccc(C(C(=O)NCc2ccccc2)N(C(=O)Cn2nnc3ccccc32)c2ccc(F)cc2)cc1` (stereo unspecified) gave Nrf2 inh -11%, A549 tox -14% and Nrf2 activator -1%.
For COC(=O)c1ccc(-n2c(C)cc(C(=O)CSc3cccc[n+]3[O-])c2C)cc1 the results were Nrf2 inh -13%, A549 tox -5%, S2 tox inconclusive, ATXN2 expr inh -11% and Nrf2 activator 3%.
COc1cc2c(cc1OC)n(Cc1ccc([N+](=O)[O-])cc1)c(=O)n1nc(-c3ccccc3)nc21 was read as A549 tox 5% and Nrf2 activator 5%.
For CCOc1ccc(S(=O)(=O)N2CCN(S(=O)(=O)c3ccc(C(C)=O)cc3)CC2)cc1 the results were Nrf2 inh 6%, A549 tox 4%, S2 tox inactive, ATXN2 expr inh 1% and Nrf2 activator 0%.
For Cc1ccc(-n2ncc3c(N4CCCC4)ncnc32)c(C)c1 the results were Nrf2 inh 25%, A549 tox -5% and Nrf2 activator 0%.
For CCCCCCCCN1C(=O)[C@H](CC(=O)NCc2ccc(OC)c(OC)c2)C[C@@]2(C(=O)OCC)CCCC=C12 the results were S2 tox 14µM*, ATXN2 expr inh inconclusive and Nrf2 activator -3%.
COc1ccccc1C1CN(CCNC(=O)c2cscn2)Cc2ccccc2O1 (stereo unspecified) was read as S2 tox inactive.
Screening Cc1cccc(-c2[nH]c(C(C)(C)C)nc2-c2ccc3nccnc3c2)n1 returned ATXN2 expr inh 27µM*.
`COc1cccc(/C(C)=N/NC(=O)c2cc(-c3cccnc3)nc3ccccc23)c1` gave Nrf2 inh 21µM*, A549 tox -6%, S2 tox inactive and Nrf2 activator 4%.
`Cc1noc(-c2ccc(Cl)cc2)c1C(=O)O/N=C(\N)c1ccc(C(C)(C)C)cc1` gave Nrf2 inh inconclusive, A549 tox inconclusive, S2 tox inconclusive, ATXN2 expr inh inconclusive and Nrf2 activator 2%.
For Cc1nc(-c2ccc(C(F)(F)F)cc2)sc1C(=O)NN the results were Nrf2 inh inconclusive, A549 tox -9%, S2 tox inactive, ATXN2 expr inh 16µM* and Nrf2 activator 0%.
`Cc1ccc2c(CNCc3ccc(C)o3)c(C(=O)O)n(Cc3ccc(F)cc3)c2c1` gave Nrf2 inh -29%, A549 tox inconclusive, ATXN2 expr inh inconclusive and Nrf2 activator 6%.
For CCn1c2ccccc2c2cc(NC(=O)COC(=O)C3CCC(=O)N3)ccc21 (stereo unspecified) the results were Nrf2 inh inconclusive, A549 tox -9%, S2 tox inactive, ATXN2 expr inh 18µM* and Nrf2 activator 2%.
`CC(C)C[C@H](NC(=O)CNC(=O)[C@H](Cc1ccc(O)cc1)NC(=O)[C@H](CO)NC(=O)[C@H](Cc1c[nH]c2ccccc12)NC(=O)[C@H](Cc1cnc[nH]1)NC(=O)[C@@H]1CCC(=O)N1)C(=O)N[C@@H](CCCN=C(N)N)C(=O)N1CCC[C@H]1C(=O)NCC(N)=O` (stereo in doubt) gave S2 tox inactive and ATXN2 expr inh -5%.
For Cc1ccc(S(=O)(=O)N(C)c2ccc(C(=O)Nc3ccc(C)cn3)cc2)cc1 the results were Nrf2 inh 12µM*, A549 tox -23%, S2 tox inactive, ATXN2 expr inh -24% and Nrf2 activator 2%.
For O=C(CCCN1C(=O)S/C(=C\c2ccccc2)C1=O)NNC(=O)c1ccccc1O the results were Nrf2 inh 13µM*, A549 tox 2%, S2 tox inconclusive, ATXN2 expr inh inconclusive and Nrf2 activator -3%.
For FC(F)(F)c1cc(Cl)c2nc(-c3ccccc3)cn2c1 the results were A549 tox 20%, S2 tox inactive, ATXN2 expr inh 154% and Nrf2 activator inconclusive.
Cc1ccc(Nc2nc(N)c([N+](=O)[O-])c(N3CCCC(C)C3)n2)cc1C (stereo unspecified) was read as Nrf2 inh inconclusive, A549 tox -2%, S2 tox inconclusive, ATXN2 expr inh -19% and Nrf2 activator 0%.
CCCCOc1cccc(C(=O)Nc2sc3c(c2C(=O)OCC)CCCC3)c1 was read as Nrf2 inh -1%, A549 tox -2%, S2 tox inactive, ATXN2 expr inh -6% and Nrf2 activator 2%.
`CC(/C=C(\NC(=O)c1ccccc1)C(=O)N=Nc1c(O)[nH]c2ccc(C)cc12)=C\c1ccccc1` gave A549 tox inconclusive, S2 tox inactive, ATXN2 expr inh 5% and Nrf2 activator 8.9µM*.
Screening CC(C)C(OC(=O)CNC(=O)c1ccccc1)C(=O)Nc1cc(C(F)(F)F)ccc1Cl (stereo unspecified) returned Nrf2 inh -1% and A549 tox 6%.
Screening COc1cc(OC)cc(-c2c(-c3cccs3)c3cc(-c4ccc(OC)c(OC)c4)ccc3n2C)c1 returned Nrf2 inh -11%, A549 tox 4%, S2 tox inactive, ATXN2 expr inh -4% and Nrf2 activator 1%.
Cc1ncc2c(c1CNC(=O)c1ccc3c(c1)OCO3)CCN(C(=O)c1ccoc1)C2 was read as S2 tox inactive.
O=[N+]([O-])c1ccc(C(=S)N2CCN(c3ccc(F)cc3)CC2)cc1 was read as Nrf2 inh 18µM*, A549 tox -1%, S2 tox inactive, ATXN2 expr inh -32% and Nrf2 activator 3%.
For CC(C)c1cc(-c2n[nH]c(=O)n2-c2ccc3c(ccn3C)c2)c(O)cc1O the results were ATXN2 expr inh 0.077µM*.
For COC(=O)c1cccc(NC(=O)C2CCN(S(=O)(=O)Cc3ccccc3)CC2)c1C the results were Nrf2 inh 9%, A549 tox 12%, S2 tox inactive, ATXN2 expr inh 4% and Nrf2 activator 0%.
For O=C(CSc1nnc(-c2cccs2)o1)c1cccs1 the results were Nrf2 inh inconclusive, A549 tox 0%, S2 tox inactive, ATXN2 expr inh 53% and Nrf2 activator 6%.
